# Cardio protect = cardioprotection against H2O2-induced cell death, primary screen, uHTS, H9c2 cells, ATPLite luminescence; H9c2 cardiomyocytes, H2O2 injury protection, 2 h; protection from H2O2 cell death, % at 20 µM; 0.63% of 360,000 active;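 active = compounds giving at least 50% protection of heart cells from peroxide-induced death in the single-dose screen, raw or plate-pattern-corrected value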;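 note: 0% = DMSO wells with peroxide and 100% = DMSO wells without peroxide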
# DAGLB inhibitor = DAGLB lipase inhibitors, primary screen, biochemical, fluorescence, HTS | HEK293T DAGLB membrane lysate, EnzChek fluorogenic substrate | inhibition, % at 5.17 µM | 0.059% of 340,000 active | AID 504411, 2011; in the data active = inhibition above about 34%;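 note: 0% = enzyme with vehicle and 100% = wells lacking enzyme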
# Myeloid diff 2 = induction of myeloid progenitor differentiation, primary screen, cell-based, flow cytometry, MLPCN library; 1% of 360,000 active; ER-HoxA9 myeloid progenitors, lysozyme-GFP differentiation; calls only at 10 µM;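 active = normalized GFP-positive differentiation at or above the plate's own cutoff, the solvent-only control mean plus 3 SD; inconclusive = no clear call, values can overlap the other calls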;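 note: cells exposed to compound for four days before flow analysis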
# Rtt109 HAT inh = inhibitors of C. albicans Rtt109/Vps75 HAT, primary screen, biochemical, ThioGlo CoA-SH fluorescence, plate reader; Histone acetyltransferase RTT109 (Candida albicans (strain SC5314 / ATCC MYA-2876)), …; purified Rtt109/Vps75, 4 h; inhibition, % at 34.9 µM; 0.16% of 330,000 active; AID 540336, 2011;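 active = inhibition of at least 50% in every replicate; inconclusive = best replicate reaches 50% inhibition but some replicates fall short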
# sPLA2-III inh = human group III sPLA2 inhibitors, primary screen, biochemical, QFRET, BODIPY PC-A2 liposome substrate. Group 3 secretory phospholipase A2 (Homo sapiens), Q9NZ20. QFRET BODIPY PC-A2 liposome hydrolysis, fluorescence. AID 743126, 2013. 0.56% of 370,000 active. inhibition, % at 12.2 µM;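 active = inhibition above mean plus 3 SD of compounds lying within the high and low control bounds, cut at about 19% in these data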;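 note: 0% = median of test compound wells and 100% = no enzyme DMSO wells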
# ABHD5 PLIN5 PPI = ABHD5-PLIN5 interaction inhibitors, primary screen, cell lysate, split luciferase complementation, luminescence | Perilipin-5 (Homo sapiens) + 1-acylglycerol-3-phosphate O-acyltransferase ABHD5 (Homo … | Split G. princeps luciferase complementation, 4 h | inhibition, % at 4 µM | 0.78% of 360,000 active | AID 602281, 2012;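 active = inhibition above the mean inhibition across every tested compound plus 3 SD, cut at about 22% in these data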;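 note: 0% = DMSO only wells and the 100% control is not disclosed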
# Numbers without * were called inactive; i = inactive; ? = inconclusive; . = no result given; + = active, no number. Most compounds without a hit are left out; they make up all but 2.9% or so of the library.
SMILES,Cardio protect,DAGLB inhibitor,Myeloid diff 2,Rtt109 HAT inh,sPLA2-III inh,ABHD5 PLIN5 PPI
CCC(=O)OCc1c(C(F)(F)F)nn(C)c1Sc1ccc(F)cc1,-2,-9,+,1,-7,0
COc1ccc(C(C(=O)NC(C)(C)C)N(Cc2ccccc2)C(=O)CCC(=O)Nc2cc(C)on2)cc1 (centres undefined),10,-2,i,11,1,-8
Cc1no[n+]([O-])c1COc1ccc(/C=C2\NC(=S)NC2=O)cc1,.,-2,i,-1,0,-3
CN(C)/C=C/C(=O)Oc1ccc(Cl)cc1Cl,-1,-3,i,-12,0,1
CCOc1c2ccc(C(=O)N[C@H](C)C3CCCCC3)cc2nn1CC,0,0,i,5,3,-1
CC(=O)Nc1cccc(C(=O)/C=C/c2cccs2)c1,26,0,i,-7,-3,22*
CCN(CC)C(=O)c1ccc(-c2nnc(Nc3ccc(O)cc3)c3ccccc23)cc1,59*,4,i,-1,-1,4
CN(C)c1ccccc1-c1cc(NC=O)c2ncc(-c3cccc(C(F)(F)F)c3)n2c1,16,.,+,.,-410,-3
O=C(c1ccccc1)c1c(O)cc(-c2ccccc2)oc1=O,-3,0,i,2,13,8
O=C(CCC1CCCN(Cc2cccc(Cl)c2)C1)NCc1ccccc1F (centres undefined),10,2,i,-3,-2,3
NSc1nc(N)c2nc(-c3ccccc3)c(-c3ccccc3)nc2n1,2,-1,i,18,0,3
COc1ccc(SCC(O)Cn2c3ccccc3c3ccccc32)c(OC)c1 (centres undefined),.,.,+,.,-15,1
CCC(C)NC(=O)Cn1cnc2sc(C)c(S(=O)(=O)N3CCN(c4ncccn4)CC3)c2c1=O (centres undefined),-6,0,i,-14,4,-2
CCSc1nc2ccccc2n1C(=O)/C=C/c1ccc(OC)c(OC)c1,16,-6,?,0,0,20
O=C(CCCSc1nc2ccccc2[nH]1)NC1CCCCC1,4,2,i,56*,1,-6
Oc1ccc(/C=N/N2CCCCC2)cc1O,69*,0,i,5,-2,-5
Cc1oc2c(O)c(O)ccc2c(=O)c1-c1ccc(Cl)cc1,72*,25,i,-2,7,2
COc1cccc(CNc2nc3ccccc3n2C)c1O,-8,1,i,-2,-3,5
CCc1ccc([C@H]2C[C@H]3[C@H]4C(=O)N(c5ccccc5)C(=O)[C@H]4CC(=O)[C@@H]3CN2S(=O)(=O)c2ccc(C)cc2)cc1,-2,.,i,.,-44,-4
Cc1ccc(/C=C/S(=O)(=O)NCC(=O)OCC(=O)Nc2ccc(C(N)=O)cc2)cc1,2,3,i,-2,8,3
Cc1cc(=O)oc(C)c1C(=O)Nc1cccc2ccccc12,2,1,i,-6,1,0
N#Cc1cccc2c1-c1ccccc1/C2=N/NC(N)=O,56*,1,i,9,.,9
Cc1ccc(NC(=O)c2ccc(N3CCCC3=O)cc2)cc1S(=O)(=O)N1CCCCC1,-4,1,i,3,-2,2
CSc1nsc(/C=C/Nc2ccc(F)cc2F)c1C#N,3,1,+,16,.,-5
Cc1ccc(C(=O)N2CCCC(N3CCN(c4ccccc4F)CC3)C2)s1 (centres undefined),-3,2,i,2,1,3

# Compound activity: PubChem, several laboratories
